High-throughput results deposited in PubChem BioAssay by National Center for Advancing Translational Sciences (NCATS).
Glioma ERSR ind: qHTS for Inducers of the Endoplasmic Reticulum Stress Response (ERSR) in Human Glioma: qHTS | U87-MG GRP78 promoter luciferase reporter, 16 h | Potency, µM, most hits filed as activators | 420,000 tested, 0.02% active | AID 602332, 2012; active = well fitted activation curve with a large enough effect; inconclusive = small, poorly fitted or top-dose-only effect; inactive = no such curve, though single readings can be large or run the other way; note: series mostly up to about 76 µM; nearly all actives have a fitted effect of over 35% in size
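Stably transfected U87-MG human glioma cells carrying a GRP78-based luminescent sensor were seeded at 1000 cells/well, pin-dosed with compounds and incubated 16 h. Luciferase reagent was then added, and end-point luminescence was read after 10 min at room temperature.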
D1 antag: Antagonist of Human D 1 Dopamine Receptor: qHTS; D(1A) dopamine receptor (Homo sapiens), P21728; HEK293 TREx D1 cells, calcium flux, dopamine EC80; active compounds read low; activity change, negative = inhibition, % at 10 µM; 360,000 tested, 3.2% active; AID 504652, 2011; in the data active = activity change below about -30%
Target sequence (P21728 whole entry, looked up): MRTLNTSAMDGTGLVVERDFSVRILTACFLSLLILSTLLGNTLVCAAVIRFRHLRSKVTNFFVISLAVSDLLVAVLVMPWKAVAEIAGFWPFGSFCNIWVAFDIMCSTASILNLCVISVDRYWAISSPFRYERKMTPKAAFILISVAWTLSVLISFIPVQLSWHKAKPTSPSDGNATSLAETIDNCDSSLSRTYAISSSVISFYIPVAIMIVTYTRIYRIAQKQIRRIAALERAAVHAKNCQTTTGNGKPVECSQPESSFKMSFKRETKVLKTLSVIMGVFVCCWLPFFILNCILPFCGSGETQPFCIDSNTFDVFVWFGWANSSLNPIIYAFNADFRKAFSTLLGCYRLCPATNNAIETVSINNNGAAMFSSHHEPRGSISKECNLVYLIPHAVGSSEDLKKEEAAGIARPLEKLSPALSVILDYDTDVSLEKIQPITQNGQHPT
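Compound effects on dopamine-evoked calcium signalling were measured in tetracycline-induced HEK293 Trex D1 cells. Dopamine at EC80 followed a 180 s compound pre-read, and fluorescence was tracked kinetically for 180 s more.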
D1 agonist: Allosteric Agonists of the Human D1 Dopamine Receptor: qHTS | activation, % at 2 µM | D(1A) dopamine receptor (Homo sapiens), P21728 | 360,000 tested, 1% active | HEK293 T-REx D1 cells, calcium flux, agonist mode
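Tetracycline-induced HEK293 TREx D1 cells, force-coupled to calcium signalling, were dye-loaded with a no-wash calcium kit. Compound was pin-added after a 10 s baseline. Fluorescence was read kinetically at 1 cycle/s for 180 s, with calcium rises flagged as agonism.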
TRHR PAM: qHTS for Small Molecule Agonists and Allosteric Enhancers of Human TRH Receptor: Primary Screen for Enhancers; Thyrotropin-releasing hormone receptor (Homo sapiens), P34981; TRHR cells, fluo-8 calcium fluorescence, EC20 TRH enhancement; enhancement, % at 2 µM; 360,000 tested, 0.66% active; AID 493056, 2011; in the data active = enhancement above about 30%
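TRHR-expressing cells loaded with fluo-8 calcium dye were read kinetically (ex 480/em 530) during compound addition, then stimulated with an EC20 of TRH (10 nM final). Enhancement of the Gq-mediated intracellular calcium response was scored.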
TRHR ag: qHTS for Small Molecule Agonists and Allosteric Enhancers of Human TRH Receptor: Primary Screen for Agonists. activation, % at 2 µM. 360,000 tested, 0.18% active. Thyrotropin-releasing hormone receptor (Homo sapiens), P34981. TRHR cells, calcium flux fluo-8, FDSS agonist mode
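Agonist-mode FDSS calcium read (Ex 480/Em 530, 1 s cycles) in 1536-well TRHR cells with fluo-8 dye, after 10-cycle baseline and 23 nL compound addition; TRH at EC20 (10 nM final) added afterwards for the enhancer phase.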
D1 potentiator: Potentiators of Human D1 Dopamine Receptor: qHTS; D(1A) dopamine receptor (Homo sapiens), P21728; HEK293 TREx D1 cells, calcium flux, dopamine EC20 potentiation; potentiation, % at 10 µM; 360,000 tested, 0.036% active; AID 504651, 2011; in the data active = potentiation above about 30%
Large screens that a line does not name were inactive; ! = not active in a repeat. Only some compounds are listed: those with a hit (about 4% of all), similar ones and a draw of the others. Cut-off read from the data, not from the text of the source, unless noted: active = activation above about 30%; inactive = the rest.

Cc1ccccc1NC(=O)c1ccc(CN2CCC(Cc3ccccc3)CC2)cc1	D1 antag -57.4
O=C(c1cc2ccc3cccnc3c2[nH]1)N1CCN(c2ccc(Cl)cc2)CC1	none
Cc1cccc(NC(=O)CSc2nc3ccc(NC(=O)COc4ccccc4F)cc3s2)c1	none
CC(CCN1CCN(c2ccc(F)cc2)CC1)c1ccccc1 (configuration not stated)	D1 antag -62
COc1cc2c(cc1OC)C(COc1ccccc1OC)N(C(C)=O)CC2 (configuration not stated)	D1 antag -49
CC(/C=C/c1ccccc1)=N\NC(=O)c1cc(C)nc2ccccc12	D1 antag -36.0
COc1ccc2c(CC(=O)Nc3c(C)n(C)n(-c4ccccc4)c3=O)coc2c1	none
C/C(=N/NS(=O)(=O)c1ccc(C)cc1)c1ccc(NC(=O)C(F)(F)F)cc1	none
CC(C)C[C@H](N)c1cn([C@@H](CCCCN)C(=O)N2CCNCC2)nn1	TRHR PAM 31.3
COc1cc(-c2nnc(-c3ccc(S(=O)(=O)c4ccccc4)cc3)o2)cc(OC)c1OC	D1 antag -31.1
O=C1CC(c2nnc(Cc3ccccc3Cl)o2)CN1c1ccccc1 (configuration not stated)	none
Cc1cc(C(=O)CSc2nnc(N)s2)c(C)n1Cc1cccs1	D1 antag -38.7
Cc1cc(NC(=O)Nc2ccc(Cl)cc2)n(C(C)(C)C)n1	none
CC1=CC(=O)C=C(C)C1=NOc1ccccc1[N+](=O)[O-]	D1 antag -66
CCOC(=O)c1ccccc1Nc1cc(C)nc2nc(-c3ccco3)nn12	D1 antag -32, D1 agonist 74
O=C(Nc1ccc(F)cc1)c1ccccc1CC[N+](=O)[O-]	none
CCCC(c1nnnn1Cc1ccc(OC)cc1)N1CCN(C(=O)c2ccco2)CC1 (configuration not stated)	none (no result: D1 potentiator)
Cc1ccc(SCc2ccc(C(=O)Nc3nccs3)o2)cc1	Glioma ERSR ind inconclusive
COc1ccc(CNC(=O)CN(c2ccc(OC)cc2)S(=O)(=O)c2c(C)[nH]c(=O)[nH]c2=O)cc1	none
CCNC(=S)/N=C(/Nc1ccc(OC)cc1)Nc1nc(C)cc(C)n1	none
CCN(CC)CCCNC(=O)CCCn1c(=O)[nH]c2ccc(Br)cc2c1=O	D1 antag -31
O=C(COC(=O)c1n[nH]c2ccccc12)Nc1cccc(S(=O)(=O)N2CCOCC2)c1	D1 antag -31
O=C(COC(=O)C1CCC(N2C(=O)C3C4CCC(C4)C3C2=O)CC1)c1ccc(F)cc1 (configuration not stated)	D1 antag -35
N#C/C(=C/c1ccc(C(=O)O)cc1)C(=O)NCc1ccccc1	none
Cc1ccc(S(=O)(=O)Nc2nc(-c3ccccc3)cs2)cc1	none
O=C(COc1ccccc1)N1CCN(c2ccccc2)CC1	D1 antag -35
Cn1c(=O)c2[nH]cnc2n(-c2ccccc2)c1=O	none
N=C1C(c2ccccc2)=C(O)CN1NC(=O)c1ccccc1	none
COc1ccc(CCNC(=O)C(=O)NCC(c2ccco2)S(=O)(=O)c2ccccc2)cc1 (configuration not stated)	none (no result: D1 antag)
Cc1cccc(C(=O)Nc2ccc(C(=O)N/N=C/c3ccc(C)o3)cc2)c1	D1 antag -48
O=C1c2ccccc2C(=O)N1CCSC(=S)N1CCOCC1	TRHR PAM 41
O=C(COC(=O)CCc1nc2ccccc2s1)Nc1ccc(S(=O)(=O)N2CCOCC2)cc1	none
Cc1nc(-c2ccc(S(=O)(=O)NCc3ccc(F)cc3)cc2)co1	D1 antag -55.8
COCCN1C2=C(C(=O)CC(C)(C)C2)C(c2ccc(O)c(OC)c2)C2=C1CC(C)(C)CC2=O	none
CC(O)CO (configuration not stated)	none (no result: D1 antag)
CC(=O)Nc1ccc(NC(=O)C(C)OC(=O)/C(C#N)=C/c2ccc(N(C)C)cc2)cc1 (configuration not stated)	D1 agonist 84
CC(C)(C)[C@@H]1COC(=O)[C@@H](Cc2ccc(F)cc2)CC/C=C\C[C@@H](CC(=O)N(CCO)Cc2ccccc2)C(=O)N1	none (no result: D1 antag, D1 agonist, TRHR PAM, TRHR ag, D1 potentiator)
Cc1ccc(C)c(S(=O)(=O)N2CCN(C(=O)C3CCN(c4ncnc5sc(C)c(C)c45)CC3)CC2)c1	TRHR PAM 34
COc1ccc(CNCCC(c2ccc(OC(C)C)cc2)C(C)C)cc1OC (configuration not stated)	D1 agonist 35
CO[C@H]1COC(=O)CCC[C@H](C)[C@H](OC)COC(=O)C/C=C\[C@@H]1C	none (no result: D1 antag, D1 agonist, TRHR PAM, TRHR ag, D1 potentiator)
O=C(O)c1sccc1S(=O)(=O)N1CCOCC1	none
O=C(c1cccc(O)c1)N1CCN(C(=O)C2CC2)CC1	none (no result: D1 antag, D1 agonist, TRHR PAM, TRHR ag, D1 potentiator)
COc1ccc(CCNC(=O)c2ccc(CN3CCC(Cc4ccccc4)CC3)cc2)cc1	none
Cc1ccc(/C=N/NC(=O)Cc2ccc(O)cc2)s1	D1 antag -32.7
Fc1ccc(Nc2nnc(C(F)(F)F)s2)cc1Cl	none
CCCCn1c(N)c(N(CC(C)C)C(=O)Cn2c(=O)cnc3ccccc32)c(=O)[nH]c1=O	none
CC(NS(=O)(=O)c1ccc(F)cc1)C(c1cccs1)N1CCOCC1 (configuration not stated)	none
COc1ccc(-c2cc(C(=O)N/N=C(\C)c3cccnc3)c3ccccc3n2)cc1	D1 antag -57.5
Cn1nnnc1Sc1ncnc2scc(-c3ccccc3C(F)(F)F)c12	D1 antag -36!
O=C(CNC(=O)C1CCCCC1)NNC(=O)c1ccccc1Br	D1 antag -35
C/C(=N\NC(N)=O)C1(C)CCCCC1	TRHR PAM 35
